Assay results: PubChem BioAssay (NCATS)
Inconclusive results are not listed. Entries that show only a call come without a potency. Calls of active or inactive are those of the source. Calls come from the whole dose curve; as a rule, active = well fitted inhibition curve with a large enough effect; inconclusive = small, poorly fitted or top-dose-only effect; inactive = no such curve, though single readings can be large or run the other way.

Target: Furin (Homo sapiens) (UniProt P09958)
Test: Furin counterscreen qHTS for Zika virus inhibitors (AID 1347149); note: nearly all actives have a fitted effect of over 70% in size
Conditions: furin enzymatic counterscreen, fluorogenic substrate; series mostly up to 114 µM
Summary of the method: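 Counterscreen measures cleavage of 2 microM BOC-RVRR-AMC, below its ~15 microM Km, by 5 nM full-length human furin at pH 7.0 after a 15-min compound preincubation. Inhibition derives from the 15-min fluorescence increase at 37C.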
Potency is the fitted concentration of half-maximal effect.

Furin (Homo sapiens), sequence (P09958 whole entry, looked up): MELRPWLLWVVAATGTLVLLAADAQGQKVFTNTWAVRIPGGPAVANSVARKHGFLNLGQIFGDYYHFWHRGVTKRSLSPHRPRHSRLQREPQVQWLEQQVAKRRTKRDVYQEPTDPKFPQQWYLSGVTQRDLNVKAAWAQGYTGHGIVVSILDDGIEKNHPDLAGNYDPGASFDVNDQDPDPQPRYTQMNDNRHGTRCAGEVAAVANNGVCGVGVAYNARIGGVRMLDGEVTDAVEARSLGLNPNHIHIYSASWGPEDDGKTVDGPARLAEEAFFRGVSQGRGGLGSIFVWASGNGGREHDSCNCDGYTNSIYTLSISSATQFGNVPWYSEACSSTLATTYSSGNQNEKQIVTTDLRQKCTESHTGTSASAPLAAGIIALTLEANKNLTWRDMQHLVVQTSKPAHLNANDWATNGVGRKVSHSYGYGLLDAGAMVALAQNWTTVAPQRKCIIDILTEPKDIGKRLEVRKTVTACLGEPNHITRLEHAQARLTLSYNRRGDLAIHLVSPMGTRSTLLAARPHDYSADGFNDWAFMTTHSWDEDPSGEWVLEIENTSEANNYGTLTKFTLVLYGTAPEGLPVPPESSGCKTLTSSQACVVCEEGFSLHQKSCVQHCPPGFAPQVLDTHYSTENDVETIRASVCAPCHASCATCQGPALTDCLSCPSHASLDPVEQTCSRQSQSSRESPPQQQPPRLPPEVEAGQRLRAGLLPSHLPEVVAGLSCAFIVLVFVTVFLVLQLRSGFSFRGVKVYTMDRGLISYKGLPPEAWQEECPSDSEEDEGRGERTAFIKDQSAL

Row | SMILES | Potency
1 | COc1ccc(C(=O)n2c(C)c(Cc3cccc(O[C@@H](C)C(=O)O)c3)c3cc(OC(F)(F)F)ccc32)cc1 | 49.4 µM (active)
2 | N#CC(c1ccnc(OCc2ccc(CN3CCOCC3)cc2)n1)c1nc2ccccc2s1 (centres undefined) | inactive
3 | O=C(Nc1ccc(S(=O)(=O)Nc2nccs2)cc1)C(c1ccccc1)c1ccccc1 | inactive
4 | Nc1ncnc2c([C@@H]3N[C@H](CO)[C@@H](O)[C@H]3O)c[nH]c12 | inactive
